Source: PubChem BioAssay (EPA / NIEHS)
Records with an inconclusive call do not appear. Calls of active or inactive are those of the source. How the source made its calls: active means hit-call score of the fitted dose curve at least 0.9, where 1 is the maximum; inconclusive means response in the unintended direction; inactive means score below 0.9.

Each compound was assayed against Cellular tumor antigen p53 (Homo sapiens) (UniProt P04637) (assay: TOX21_p53_BLA_p3_ratio: Tox21 HCT-116 p53 Agonism Beta-lactamase Assay, Ratio, Phase 3 (AID 2283596)).
How it was run: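 HCT116 p53-bla cells (4000/well) given compound in DMSO (217-fold dilution) after 5 h, incubated 16 h at 37C. CCF4-AM substrate 2 h at room temperature; 460/530 nm emission ratio, gain fitted against DMSO.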

Sequence of Cellular tumor antigen p53 (Homo sapiens) (P04637 whole entry, looked up): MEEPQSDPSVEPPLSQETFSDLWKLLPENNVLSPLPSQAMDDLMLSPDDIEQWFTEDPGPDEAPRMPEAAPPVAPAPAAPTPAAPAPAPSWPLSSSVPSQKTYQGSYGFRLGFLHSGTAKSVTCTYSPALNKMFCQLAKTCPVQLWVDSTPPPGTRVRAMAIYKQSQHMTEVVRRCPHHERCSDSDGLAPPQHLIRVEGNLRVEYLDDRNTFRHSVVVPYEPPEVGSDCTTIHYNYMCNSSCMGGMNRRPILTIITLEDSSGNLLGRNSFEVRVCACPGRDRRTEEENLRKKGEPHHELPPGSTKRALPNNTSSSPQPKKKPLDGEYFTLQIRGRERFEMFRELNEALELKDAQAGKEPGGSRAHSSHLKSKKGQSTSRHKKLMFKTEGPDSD

| SMILES | outcome | AC50 |
| --- | --- | --- |
| OCCCC1CCCCC1 | inactive | – |
| NC(=O)N[C@@H](CCC(=O)O)C(=O)O | inactive | – |
| CC(C(=O)O)c1ccc2c(c1)[nH]c1ccc(Cl)cc12 (stereo not drawn) | inactive | – |
| C#CCN(C)CCCOc1ccc(Cl)cc1Cl | inactive | – |
| CC(C)(CO)[C@@H](O)C(=O)NCCC(=O)NCCSSCCNC(=O)CCNC(=O)[C@H](O)C(C)(C)CO | inactive | – |
| C/C=C/C=C/CO | inactive | – |
| OC[C@@H](O)C(O)[C@H](O)CO | inactive | – |
| FC(F)(F)C(F)(F)C(F)(F)C(F)(F)C(F)(F)F | inactive | – |
| C[C@]12C=CC(=O)C=C1CC[C@@H]1[C@@H]2[C@@H](O)C[C@@]2(C)[C@H]1CC[C@]2(O)C(=O)COC(=O)CCC(=O)O | inactive | – |
| CN(C)CCC=C1c2ccccc2CSc2ccccc21 | inactive | – |
| CC1CCc2cc(F)cc3c(=O)c(C(=O)O)cn1c23 (stereo not drawn) | inactive | – |
| CN(C)CCC[C@@]1(c2ccc(F)cc2)OCc2cc(C#N)ccc21 | inactive | – |
| CC[C@@H](C(=O)[C@@H](C)[C@@H](O)[C@H](C)[C@@H]1O[C@@H]([C@@H](CC)C(=O)O)CC[C@@H]1C)[C@H]1O[C@]2(C=C[C@@H](O)[C@]3(CC[C@@](C)([C@H]4CC[C@](O)(CC)[C@H](C)O4)O3)O2)[C@H](C)C[C@@H]1C | inactive | – |
| COc1cc(NS(=O)(=O)c2ccc(N)cc2)ncn1 | inactive | – |
| CN1CCCCC1CCN1c2ccccc2Sc2ccc(S(C)=O)cc21 (stereo not drawn) | inactive | – |
| O=C1OCCN1N=Cc1ccc([N+](=O)[O-])o1 | inactive | – |
| O=C(O)[C@H](CC(=O)N1C[C@H]2CCCC[C@H]2C1)Cc1ccccc1 | inactive | – |
| CCCCCC=CCC1CC(=O)OC1=O (stereo not drawn) | inactive | – |
| O=[N+]([O-])c1ccccc1Nc1ccccc1 | inactive | – |
| CCN(CC)CCOC(=O)c1ccc(N)cc1Cl | inactive | – |

| SMILES | outcome | AC50 |
| --- | --- | --- |
| CC1(C)[C@H](C(=O)O)N2C(=O)C[C@H]2S1(=O)=O | inactive | – |
| c1ccc2c(c1)OCC(CN1CCCCC1)O2 (stereo not drawn) | inactive | – |
| CCCCCCCCSCC | inactive | – |
| COC(=O)CCCCCCCCC(=O)OC | inactive | – |
| C[C@@H]1CN(c2c(F)c(N)c3c(=O)c(C(=O)O)cn(C4CC4)c3c2F)C[C@H](C)N1 | inactive | – |
| CCCCCCCCCCCCCCCC(=O)NCCO | inactive | – |
| CC12CCC(C1)C(C)(C)C2=O (stereo not drawn) | inactive | – |
| CN1CCC(=C2c3ccccc3C=Cc3ccccc32)CC1 | inactive | – |
| C=CCn1cc[n+](C)c1 | inactive | – |
| CC(=O)N[C@@H]([C@@H](O)[C@H](O)[C@H](O)CO)[C@@H](O)CC(=O)C(=O)O | inactive | – |
| NC[C@@H]1O[C@H](O[C@H]2[C@@H](O)[C@H](O[C@@H]3[C@@H](O)[C@H](N)C[C@H](N)[C@H]3O[C@H]3O[C@H](CO)[C@@H](O)[C@H](O)[C@H]3N)O[C@@H]2CO)[C@H](N)[C@@H](O)[C@@H]1O | inactive | – |
| Cc1cc(=O)oc2cc(O)cc(O)c12 | inactive | – |
| C=CCSCC1Nc2cc(Cl)c(S(N)(=O)=O)cc2S(=O)(=O)N1 (stereo not drawn) | inactive | – |
| Cc1cccc([N+](=O)[O-])c1C(=O)O | inactive | – |
| CC(C)OC(=O)Nc1ccc2nc(-c3cscn3)[nH]c2c1 | – | 2.6 µM (active) |
| CC(C)c1ccccc1 | inactive | – |
| Oc1cc(O)c(Cl)cc1Cl | inactive | – |
| CN(C)c1ccc(CCO)cc1 | inactive | – |
| CCCCCCCC | inactive | – |

Each compound was assayed against Cellular tumor antigen p53 (Homo sapiens) (UniProt P04637) (assay: TOX21_p53_BLA_p5_ratio: Tox21 HCT-116 p53 Agonism Beta-lactamase Assay, Ratio, Phase 5 (AID 2283599)).
How it was run: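 HCT-116 cells carrying a p53-inducible beta-lactamase reporter were seeded at 4000 cells/well and dosed after 5 h with compound in DMSO (217-fold dilution). After 16 h at 37C, CCF4-AM substrate was added for 2 h, and the 460/530 nm emission ratio was scored as gain-of-signal versus DMSO.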

| SMILES | outcome | AC50 |
| --- | --- | --- |
| OCCCC1CCCCC1 | inactive | – |
| NC(=O)N[C@@H](CCC(=O)O)C(=O)O | inactive | – |
| CC(C(=O)O)c1ccc2c(c1)[nH]c1ccc(Cl)cc12 (stereo not drawn) | inactive | – |
| C#CCN(C)CCCOc1ccc(Cl)cc1Cl | inactive | – |
| CC(C)(CO)[C@@H](O)C(=O)NCCC(=O)NCCSSCCNC(=O)CCNC(=O)[C@H](O)C(C)(C)CO | inactive | – |
| C/C=C/C=C/CO | inactive | – |
| OC[C@@H](O)C(O)[C@H](O)CO | inactive | – |
| FC(F)(F)C(F)(F)C(F)(F)C(F)(F)C(F)(F)F | inactive | – |
| C[C@]12C=CC(=O)C=C1CC[C@@H]1[C@@H]2[C@@H](O)C[C@@]2(C)[C@H]1CC[C@]2(O)C(=O)COC(=O)CCC(=O)O | inactive | – |
| CN(C)CCC=C1c2ccccc2CSc2ccccc21 | inactive | – |
| CC1CCc2cc(F)cc3c(=O)c(C(=O)O)cn1c23 (stereo not drawn) | inactive | – |
| CN(C)CCC[C@@]1(c2ccc(F)cc2)OCc2cc(C#N)ccc21 | inactive | – |
| CC[C@@H](C(=O)[C@@H](C)[C@@H](O)[C@H](C)[C@@H]1O[C@@H]([C@@H](CC)C(=O)O)CC[C@@H]1C)[C@H]1O[C@]2(C=C[C@@H](O)[C@]3(CC[C@@](C)([C@H]4CC[C@](O)(CC)[C@H](C)O4)O3)O2)[C@H](C)C[C@@H]1C | inactive | – |
| COc1cc(NS(=O)(=O)c2ccc(N)cc2)ncn1 | inactive | – |
| CN1CCCCC1CCN1c2ccccc2Sc2ccc(S(C)=O)cc21 (stereo not drawn) | inactive | – |
| O=C1OCCN1N=Cc1ccc([N+](=O)[O-])o1 | inactive | – |
| O=C(O)[C@H](CC(=O)N1C[C@H]2CCCC[C@H]2C1)Cc1ccccc1 | inactive | – |
| CCCCCC=CCC1CC(=O)OC1=O (stereo not drawn) | inactive | – |
| O=[N+]([O-])c1ccccc1Nc1ccccc1 | inactive | – |
| CCN(CC)CCOC(=O)c1ccc(N)cc1Cl | inactive | – |

| SMILES | outcome | AC50 |
| --- | --- | --- |
| CC1(C)[C@H](C(=O)O)N2C(=O)C[C@H]2S1(=O)=O | inactive | – |
| c1ccc2c(c1)OCC(CN1CCCCC1)O2 (stereo not drawn) | inactive | – |
| CCCCCCCCSCC | inactive | – |
| COC(=O)CCCCCCCCC(=O)OC | inactive | – |
| C[C@@H]1CN(c2c(F)c(N)c3c(=O)c(C(=O)O)cn(C4CC4)c3c2F)C[C@H](C)N1 | inactive | – |
| CCCCCCCCCCCCCCCC(=O)NCCO | inactive | – |
| CC12CCC(C1)C(C)(C)C2=O (stereo not drawn) | inactive | – |
| CN1CCC(=C2c3ccccc3C=Cc3ccccc32)CC1 | inactive | – |
| C=CCn1cc[n+](C)c1 | inactive | – |
| CC(=O)N[C@@H]([C@@H](O)[C@H](O)[C@H](O)CO)[C@@H](O)CC(=O)C(=O)O | inactive | – |
| NC[C@@H]1O[C@H](O[C@H]2[C@@H](O)[C@H](O[C@@H]3[C@@H](O)[C@H](N)C[C@H](N)[C@H]3O[C@H]3O[C@H](CO)[C@@H](O)[C@H](O)[C@H]3N)O[C@@H]2CO)[C@H](N)[C@@H](O)[C@@H]1O | inactive | – |
| Cc1cc(=O)oc2cc(O)cc(O)c12 | inactive | – |
| C=CCSCC1Nc2cc(Cl)c(S(N)(=O)=O)cc2S(=O)(=O)N1 (stereo not drawn) | – | 0.059 nM (active) |
| Cc1cccc([N+](=O)[O-])c1C(=O)O | inactive | – |
| CC(C)OC(=O)Nc1ccc2nc(-c3cscn3)[nH]c2c1 | – | 2330 nM (active) |
| CC(C)c1ccccc1 | inactive | – |
| Oc1cc(O)c(Cl)cc1Cl | inactive | – |
| CN(C)c1ccc(CCO)cc1 | inactive | – |
| CCCCCCCC | inactive | – |
